The record followed here is PubChem BioAssay AID1851 (National Center for Advancing Translational Sciences (NCATS), 2009).

Screen size: about 16,000 compounds; about 4,000 (25%) were called active. Not shown: some 26% with an inconclusive outcome. Not all results are given here. Unmarked numbers belong to inactive results. Calls come from the whole dose curve; as a rule, active = well fitted curve in the direction sought with a large enough effect; inconclusive = small, poorly fitted or top-dose-only effect, or effect the other way; inactive = no such curve, though single readings can be large or run the other way.

The AC50 is the concentration giving half of the maximal activity seen.
% is set by controls: 0 for no effect and ±100 for the full control effect.

Cytochrome P450 2C9 (Homo sapiens), sequence (P11712 whole entry, looked up): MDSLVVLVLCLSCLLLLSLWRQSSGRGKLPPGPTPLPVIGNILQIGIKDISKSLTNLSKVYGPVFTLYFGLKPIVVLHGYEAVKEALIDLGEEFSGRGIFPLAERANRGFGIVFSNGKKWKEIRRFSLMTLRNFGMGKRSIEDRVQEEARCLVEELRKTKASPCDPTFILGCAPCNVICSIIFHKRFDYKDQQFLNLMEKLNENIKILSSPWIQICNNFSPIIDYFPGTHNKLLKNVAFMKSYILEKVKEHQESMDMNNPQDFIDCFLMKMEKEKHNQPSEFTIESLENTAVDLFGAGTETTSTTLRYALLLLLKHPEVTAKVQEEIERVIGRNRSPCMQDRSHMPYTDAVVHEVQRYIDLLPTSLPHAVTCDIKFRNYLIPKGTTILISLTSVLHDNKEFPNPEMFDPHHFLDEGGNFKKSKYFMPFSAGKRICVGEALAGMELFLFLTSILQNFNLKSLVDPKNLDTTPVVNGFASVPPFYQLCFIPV

The experiment addresses Cytochrome P450 2C9 (Homo sapiens) (UniProt P11712). Kind of experiment: Cytochrome panel assay with activity outcomes. The conditions noted are these: recombinant CYP, pro-luciferin dealkylation, luminescence, p450-cyp2c9; series mostly up to 57.1 µM; activity, negative = inhibition: at the top concentration.
Regarding `CCN(c1ccccc1)S(=O)(=O)c1ccc(NC(=S)NC(=O)c2cccs2)cc1`, the AC50 is 1 µM (active). On to `Nc1nc(Br)c2ccccc2c1-c1ccc(F)cc1`, for which the “activity, negative = inhibition” value was -33.3%. Consider `COc1ccc(C(=O)N2CCC3(CC2)CN(Cc2ccc(C#N)cc2)C3)cc1`, for which the “activity, negative = inhibition” value is 9.43%. Still for that read-out and setting: for `CCOc1ccccc1Nc1ccc(N)cc1S(=O)(=O)O` the value was -6.23% [at 11.4 µM].

With `COc1ccc(CN[C@H](C)C(=O)O)cc1`, the activity, negative = inhibition was 12.3% [at 11.4 µM]. The same measure, in the same setting: for `C/C(=N\NC(=O)c1cccc(F)c1)c1ccc(Br)s1` the value was 20.8%; for `Clc1ccc2c(N3CCC(CCC4CCN(c5ncnc6cc(Cl)ccc56)CC4)CC3)ncnc2c1`, -21% [at 11.4 µM]. Consider `CS(=O)(=O)N1CCC[C@@]2(CCN(c3ccncc3)C2)C1`, for which the “activity, negative = inhibition” value was 6.86%. On to `O=C(C1CCN(S(=O)(=O)N2CCOCC2)CC1)N1CCN(Cc2ccccc2)CC1`, for which the “activity, negative = inhibition” value was -10.1%. The same measure, in the same setting: under `CN(C)Cc1ccccc1-c1cc(N(C)Cc2ccco2)ncn1` stands -3.1% [at 2.29 µM]; under `Cc1ccccc1OCCCN1CCCC1`, -3.29%. The same measure, in the same setting: under `CC(CC(=O)O)(CC(=O)O)C(=O)O` stands -9.5% [at 11.4 µM]; under `NC(=O)c1ccc[n+](CC(=O)OCCC23CC4CC(CC(C4)C2)C3)c1`, 3.71%. Take `COc1ccc(-c2nc3cnc(Nc4cccc(OC)c4)nc3n(CCC#N)c2=O)cc1`: the “activity, negative = inhibition” value is 4.66%. The same measure, in the same setting: under `CN(C)Cc1ccccc1-c1cc(NCc2ccccc2)ncn1` stands -1.3% [at 2.29 µM]; under `O=C(c1cc(C(F)(F)F)cc(C(F)(F)F)c1)N1CCC[C@@]2(CCN(Cc3nccs3)C2)C1`, -1.58%; under `COCCCNC(=O)C1CC(=O)N(CCc2ccc(OC)c(OC)c2)C1` (configuration not stated), -2.84%. Take `CN(C)c1ccc(N=Cc2nc(-c3ccccc3)oc2O)cc1`: the AC50 was 7.08 µM (active). Still for that read-out and setting: under `O=C(CSc1nc2ccccc2[nH]1)Nc1c(F)cccc1F` stands 12.6 µM (active). `CC(=O)N1CCC[C@@]2(CCN(Cc3nccs3)C2)C1`: the “activity, negative = inhibition” value was 1.75%. For the compound `Cc1ccccc1-c1nc(NC2CC2)c2ccccc2n1`, the “activity, negative = inhibition” value was 3.04% [at 2.29 µM].

In the case of `CCC(C)NC(=O)C1CCN(C(=O)c2ccccc2)CC1` (configuration not stated), the “activity, negative = inhibition” value is -9.04%. With `CCOC(=O)c1ccccc1OCc1cc(/C=N/n2cnnc2)ccc1OC`, the AC50 was 2.24 µM (active).

Take `CC(C)CCNC(=O)C12CN(Cc3ccccc3)CC1C(c1cccc([N+](=O)[O-])c1)=NO2` (configuration not stated): the AC50 was 5.62 µM (active).

Regarding `COc1cccc(NC(=O)c2oc3ccccc3c2NC(=O)c2ccc3c(c2)OCO3)c1`, the AC50 is 3.55 µM (active).

Take `O=C(Nc1cccc(C(F)(F)F)c1)c1n[nH]c(Cn2cncn2)n1`: the AC50 was 4.47 µM (active). As to `N#Cc1c(-c2ccc3c(c2)OCO3)ccn2nc(-c3cccc(C(F)(F)F)c3)nc12`, the “activity, negative = inhibition” value was 6.23%. On to `COc1ccc(O)c(/C=N/NC(=O)CSc2nnc(C)n2-c2ccccc2)c1`, for which the “activity, negative = inhibition” value is 16.8%. Same read-out and setting: for `CS(=O)(=O)N1CCCC(C(=O)N2CCc3ccccc3C2)C1` (configuration not stated) the value was -20%. With `CCOc1ccc(CCNC(=O)C2CCN(S(=O)(=O)CC)CC2)cc1OCC`, the AC50 entry was “inactive”. As to `CS(=O)(=O)Nc1cccc(-c2cncnc2NCc2cccnc2)c1`, the activity, negative = inhibition was -3.43% [at 2.29 µM]. Same read-out and setting: for `CN(C)c1ncnc2ccc(-c3ccoc3)cc12` the value was -6.22% [at 2.29 µM]. As for `COC(=O)C/C=C\[C@@H](C)[C@@H]1C=C[C@H](OC(C)=O)[C@H](COC(C)=O)O1`, the activity, negative = inhibition was 14.8% [at 11.4 µM].

As for `Cc1nc2c(C(=O)NCCC(C)C)c[nH]n2c(=O)c1Cc1ccccc1F`, the AC50 was 2.82 µM (active). As for `Cc1ccc(S(=O)(=O)N[C@@H]2COC(=O)C/C=C\[C@H](C)COC(=O)N[C@@H](C)C(=O)C/C=C\[C@H]2C)cc1`, the activity, negative = inhibition was 7.18% [at 11.4 µM].

Turning to `Clc1ccc(CSCCc2ccncc2)cc1Cl`, the AC50 was 0.0794 µM (active).

For `O=C(Nc1ccc(Cl)cc1Cl)c1cccc(N2C(=O)C=CC2=O)c1`, the AC50 was 11.2 µM (active). As for `CO/N=C\[C@@H](NS(=O)(=O)c1ccc(C)cc1)[C@H](C)/C=C\CC(=O)OC`, the “activity, negative = inhibition” value was -27.4% [at 11.4 µM]. As for `Cc1cc2nc(-c3ccc(SCC(=O)N4CCc5ccccc54)nc3)[nH]c2cc1C`, the AC50 is 3.55 µM (active). As for `CCOC(=O)c1cc(NC(=O)c2ccc(C)cc2)c(=O)oc1-c1ccccc1`, the “activity, negative = inhibition” value is -18%.

`O=C(NCCCN1CCCC1=O)Nc1ccc(F)c(Cl)c1`: the “activity, negative = inhibition” value is -29.7%.

As for `Cc1ccc(Oc2cc(N3CCOCC3)nc(-c3ccccc3)n2)cc1`, the AC50 is 17.8 µM (active). On to `O=C(c1ccncc1)N1CCC2(CC1)CN(c1ccccc1)C2`, for which the AC50 was 2.51 µM (active). With `CN[C@@H]1NC(=O)c2ccccc2N1Cc1ccc(F)cc1`, the activity, negative = inhibition was 4.34% [at 11.4 µM].

Turning to `CCOC(=O)CNc1c(-c2ccccc2)nc2ccc(Cl)cn12`, the AC50 was 2.82 µM (active).

As for `O=C(CSc1nc2ccccc2c(=O)n1Cc1ccccc1)NCc1ccco1`, the “activity, negative = inhibition” value was -22.6%.

Take `C/C(CCN1CCCc2nc(C)c(C)cc21)=N\OC[C@@H](O)[C@@H]1O[C@@H]2OC(C)(C)O[C@@H]2[C@H]1O`: the activity, negative = inhibition is 2.31% [at 11.4 µM].
